Compound activity as filed in PubChem BioAssay.
Hits are enriched below; roughly 3.6% of the tested compounds scored in any of these assays.
Bead autofluor: counter-screen for toxin protease inhibitors: compound fluorescence; fluorescence intensity (test concentration not listed); compound autofluorescence counterscreen, microsphere flow cytometry; hits give high values; hit rate 3.1% among 360,000; AID 624483; in the data active = fluorescence intensity above about 16000; inconclusive = no clear call, values can overlap the other calls
MazEF act: MazEF (E. coli) toxin RNase activation; P0AE70; FAM/BHQ RNA-DNA oligo cleavage fluorescence, 5 h; activation, % at 20 µM; hit rate 0.32% among 350,000; AID 504720; in the data active = activation above about 50%
Target sequence (P0AE70 whole entry, looked up): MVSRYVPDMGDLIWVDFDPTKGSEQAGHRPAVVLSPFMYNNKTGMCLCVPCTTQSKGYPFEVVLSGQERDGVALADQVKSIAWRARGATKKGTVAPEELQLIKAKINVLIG
Anthrax LF inh2: anthrax lethal factor protease inhibition | P15917 | multiplex microsphere protease cleavage assay, LF | inhibition, % at 10 µM | hit rate 0.12% among 360,000; note: plate controls were buffer without enzyme for full effect and enzyme alone for no effect
BoNT-F LC inh: BoNT F light chain protease inhibition; AID 588497; Multiplex microsphere protease cleavage assay, flow cytometry; inhibition, % at 10 µM; hit rate 0.22% among 360,000; in the data active = inhibition above about 35%, passing the limit was not always enough; inconclusive = no clear call, values can overlap the other calls; note: plate controls were buffer without enzyme for full effect and enzyme alone for no effect
BoNT A protease: BoNT A light chain protease inhibition; inhibition, % at 10 µM; multiplex microsphere protease substrate cleavage, flow cytometry; hit rate 0.17% among 360,000; note: plate controls were buffer without enzyme for full effect and enzyme alone for no effect
The depositor's hits bear a star; ? = inconclusive; nt = no result shown. Cut-off read from the data, not from the text of the source, unless noted: active = inhibition above about 30%; inconclusive = no clear call, values can overlap the other calls; inactive = below that.

SMILES	Bead autofluor	MazEF act	Anthrax LF inh2	BoNT-F LC inh	BoNT A protease
COc1ccc(N(C(=O)c2snc(C(N)=O)c2N)C(C(=O)NC2CCCCC2)c2ccc(F)cc2)c(OC)c1 (centres undefined)	3567	-3	-2	4	3
O=S(=O)(c1ccc(N2CCCC2)cc1)C(F)(F)F	16476*	4	-1	1	1
CCN(CC)C(=O)c1ccc2nc(-c3ccccc3)c(-c3ccccc3)nc2c1	2554	-3	2	1	0
CC(C)Cc1nnc(NC(=O)c2cc(-c3ccccc3)nc3ccccc23)s1	16445*	-3	-1	-2	-1
CCCC(=O)N1CCC1(C)C(=O)NS(=O)(=O)c1ccc(OC)cc1 (centres undefined)	2881	nt	2	-4	0
O=C(Nc1sc2c(c1C(=O)NCc1cccnc1)CCCC2)c1ccco1	22004*	-1	0	0	0
CCCn1c2c(c(O)c(C(=O)Nc3ncccc3C)c1=O)CCCC2	22788*	4	-2	2	0
COc1ccc(C)cc1NC(=O)CO/N=C(\N)CC(=O)NC1CCCCC1	4039	0	-2	-8	0
COc1ccc2[nH]c3c(c2c1)CCN1C(=O)C(CC(=O)NCc2ccco2)C[C@H](C(=O)N2CCOCC2)[C@@]31CCC1CCCC1 (some centres undefined)	3737	0	-2	-2	-1
CCOC(=O)N1CCN(S(=O)(=O)N2CCCC(C(=O)NCc3ccc(C)cc3)C2)CC1 (centres undefined)	3030	14	5	-15	0
CCOC(=O)c1c2c3c(cccc3[nH]c1=O)C(=O)c1ccccc1-2	3588	6	6	4	4
COc1ccc(Cc2c(-c3ccc(F)cc3)nc3cc(C)c(Br)c(C)n23)c(C)c1	6076	nt	3	2	0
COc1cc(C(=O)Oc2ccccc2)ccc1OCc1c(C)noc1C	4421	-1	1	-3	0
CN(C)c1nc(Cl)cc(N2CCOCC2)n1	22938*	6	-1	-1	1
COc1ccc(NCc2nnc(-c3ccccc3)o2)cc1	5729	9	-1	-2	-1
CN(C)c1nc2c(c(N)nn2-c2ccc(Cl)cc2)c(=O)o1	19528*	8	1	4	?
COc1cccc(/C=N/NC(=O)CN(C)S(=O)(=O)c2ccccc2)c1OC	nt	2	nt	nt	nt
Cc1ccc(O)c(C2=Nc3ccccc3N=C(c3ccco3)C2)c1	3005	82*	-1	-4	0
CCOc1ccccc1C1C(C#N)=C(N)SC(N)=C1C#N	4715	-28	21	51*	24
O=C(Cc1ccc(Br)cc1)Nc1ccc2[nH]ncc2c1	nt	14	nt	nt	nt
Cc1cc(C)nc(NS(=O)(=O)c2ccc(N3C(=O)C4CC=C(Cl)CC4C3=O)cc2)n1 (centres undefined)	18775*	-3	-3	2	4
CC[n+]1c(/C=C/N(C)c2ccccc2)n(-c2ccccc2)c2ccc(-c3nc4ccccc4s3)cc21	6076	68*	8	17	18
O=C(OCC(=O)N1CCc2ccccc21)c1ccc(Cl)nc1	23913*	7	1	-2	0
CCOC(=O)CSc1nc2cc3c(cc2cc1C)OCO3	4606	-1	-1	-4	0
COc1ccc(N2CCN(C(=O)c3ccc(COc4ccc([N+](=O)[O-])cc4)o3)CC2)cc1	2869	5	2	-13	15
SMILES	Bead autofluor	MazEF act	Anthrax LF inh2	BoNT-F LC inh	BoNT A protease
Cc1ccccc1CNc1ccc(C(CC(N)=O)NC(=O)c2ccc(Br)cc2)cc1[N+](=O)[O-] (centres undefined)	4182	81*	-2	-6	0
COc1ccc(CCNc2nc(Cl)nc(NC(C)(C)CO)n2)cc1OC	4070	-3	-4	?	-1
COc1cc(C(=O)N/N=C/c2ccc(OC(=O)c3cccc(C)c3)c(OC)c2)ccc1O	5093	3	0	-8	1
CCc1nc2ccccc2n(CCOCCn2c(=O)c(CC)nc3ccccc32)c1=O	21722*	-8	-1	6	4
Cc1ccccc1C1C(C#N)=C2N=C(N)c3c(sc4c3CCCCC4)N2C2=C1C(=O)CC(C)(C)C2 (centres undefined)	6644	165*	-4	-9	3
O=C1c2ccccc2C(=O)N1CCc1csc(NNc2nc(CCN3C(=O)c4ccccc4C3=O)cs2)n1	3181	0	-7	-2	-1
Fc1cccc(CN2CCN(c3ncccn3)CC2)c1	19248*	3	3	7	5
CC(=O)Nc1ccc(S(=O)(=O)N2CCc3cc4c(cc3C2)OCCCO4)cc1	5852	11	-2	-1	0
CCOn1c(=O)c(-c2ccc(Br)cc2)[n+]([O-])c2ccccc21	4275	3	0	5	-3
